# Compound activity from PubChem.
# In the library only some 3.4% were active in any assay of this set; here they are far more common.
# TEAD-YAP block: TEAD-YAP interaction inhibition, primary screen, TEAD-YAP interaction inhibitor project, luminescence, HEK-TIYL cells | inhibition, % at 9.12 µM | actives 1.4% (n = 640,000) | TEAD-Gal4/YAP UAS-luciferase luminescence; in the data active means inhibition above about 32%;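 further: 0% = median of test compound wells and 100% = reference inhibitor wells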
# MITF inh: MITF inhibitors, primary screen, biochemical, AlphaScreen, human. Microphthalmia-associated transcription factor (Homo sapiens), O75030. AlphaScreen MITF homodimerization, bead proximity signal. inhibition, % at 2.6 µM. actives 0.91% (n = 650,000); in the data active means inhibition above about 50%;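 further: 0% = vehicle wells with protein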
# GPR151 ag: activators of human GPR151, primary screen, cell-based, PathHunter beta-arrestin, luminescence | G-protein coupled receptor 151 (Homo sapiens), Q8TDV0 | PathHunter beta-arrestin GPR151 cells | activation, % at 11.2 µM | actives 1% (n = 650,000) | AID 1508602, 2020; in the data active means activation above about 4.9%;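 further: 0% = median of compound wells and 100% = cells with positive control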
# FBW7 activator: FBW7 E3 ligase activators, primary screen, biochemical, AlphaScreen, human; AlphaScreen FBW7–phospho-cyclin E peptide binding, activator screen; actives 0.13% (n = 650,000); normalized activity (activation), % at 26.1 µM; F-box/WD repeat-containing protein 7 (Homo sapiens), Q969H0; in the data active means normalized activity above about 1.9%;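 further: purified mutant Fbw7 with reduced substrate affinity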
# Target sequence (Q969H0 whole entry, looked up): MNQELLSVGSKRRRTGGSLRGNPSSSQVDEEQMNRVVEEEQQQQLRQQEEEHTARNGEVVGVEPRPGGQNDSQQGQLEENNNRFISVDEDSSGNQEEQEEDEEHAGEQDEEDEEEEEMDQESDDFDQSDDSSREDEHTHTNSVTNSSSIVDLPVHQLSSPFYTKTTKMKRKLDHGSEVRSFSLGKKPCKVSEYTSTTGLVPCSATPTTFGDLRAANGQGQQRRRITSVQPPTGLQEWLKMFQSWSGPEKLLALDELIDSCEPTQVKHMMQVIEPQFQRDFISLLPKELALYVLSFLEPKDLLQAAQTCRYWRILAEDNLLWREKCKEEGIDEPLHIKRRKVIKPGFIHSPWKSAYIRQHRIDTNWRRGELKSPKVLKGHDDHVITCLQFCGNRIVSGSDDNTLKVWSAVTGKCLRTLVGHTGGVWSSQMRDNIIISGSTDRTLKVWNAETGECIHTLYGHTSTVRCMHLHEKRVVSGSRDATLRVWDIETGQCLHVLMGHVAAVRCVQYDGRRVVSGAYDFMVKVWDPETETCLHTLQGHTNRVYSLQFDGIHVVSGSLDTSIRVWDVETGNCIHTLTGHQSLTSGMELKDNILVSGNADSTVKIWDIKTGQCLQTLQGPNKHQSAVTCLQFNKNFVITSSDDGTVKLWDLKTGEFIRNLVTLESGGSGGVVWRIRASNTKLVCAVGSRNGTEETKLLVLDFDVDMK
# GPR151 conf act: GPR151 activators, triplicate retest, confirmation, cell-based, PathHunter beta-arrestin, luminescence | shares compounds with GPR151 ag | GPR151 PathHunter beta-arrestin cells, 90 min; % of EA-reagent control over plate median | activation, % at 11.2 µM | 6,700 tested, under 10 active;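 active means mean percent activation across replicates above the confirmation screen cutoff of 4.91%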
# GPR119 counter: GPR119 activators in beta-arrestin cells, counter-screen for GPR151 activator project, cell-based, PathHunter beta-arrestin, luminescence, triplicate; AID 1508611, 2020; actives 0.3% (n = 6,700); 90 min; 0 = compound-well median, 100 = enzyme-acceptor control; shares compounds with GPR151 ag; activation, % at 11.2 µM;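 active means mean percent activation in the counterscreen above 29.09%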;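 further: counterscreen on off-target GPR119 to flag nonselective hits from the GPR151 activator screen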
# Numbers without * were called inactive; . = not tested or not shown.
SMILES,TEAD-YAP block,MITF inh,GPR151 ag,FBW7 activator,GPR151 conf act,GPR119 counter
CC12CC3CC(C1)CC(NC(=O)c1ccc(Cl)cc1Cl)(C3)C2,-9.0,6.2,5.0*,0.0,-0.1,-4.9
Cc1ccccc1NC(=O)C1C(=O)NC23CCCCC2C1c1ccccc1O3 (configuration not stated),3.9,-13.3,1.0,0.1,.,.
Cc1[nH]n(-c2ccc([N+](=O)[O-])cc2)c(=O)c1C=NC1CCCCC1,-15.8,3.1,0.1,-0.1,.,.
COc1ccc(CC(=O)NCc2ccc(C)cc2)cc1,30.9,-0.6,1.0,-0.1,.,.
COc1ccc(CN2CCC3(CCC(CNS(=O)(=O)C(C)C)O3)CC2)cc1 (configuration not stated),0.4,-3.4,6.3*,0.0,-0.2,2.6
CSc1nc2[nH]c(=O)cc(O)c2s1,-1.0,4.6,5.5*,0.2,0.5,-2.4
O=C(Cn1cc(/C=C/c2nc(O)c([N+](=O)[O-])c(=O)[nH]2)c2ccccc21)Nc1ccc(F)cc1,9.3,14.5,5.5*,-0.2,0.1,2.4
Cc1nn(C)c(C)c1-c1ncc(C(=O)NCCN(C(C)C)C(C)C)s1,-4.6,17.4,-0.2,0.3,.,.
Cn1c(-c2cccc([N+](=O)[O-])c2)cnc1NCc1ccc(F)cc1,-4.2,38.0,0.4,-0.1,.,.
O=C(CN1C(=O)CC(c2ccco2)Sc2ccccc21)Nc1ccc(F)cc1F (configuration not stated),15.1,16.4,7.5*,0.4,0.9,-0.3
CC(C)(C)OC(=O)NCCCC1=CC2=CC(=O)C(C)(OC(=O)CCc3ccccc3)C(=O)C2=CO1 (configuration not stated),.,-2.2,1.6,0.1,.,.
CCC[n+]1cccc2cc(OC)ccc21,1.3,-0.9,0.5,-0.1,.,.
CCC(C)C(=O)Nc1nnc(SCC(=O)NC2CCCC2)s1 (configuration not stated),5.1,13.3,-0.1,0.0,.,.
CCc1c(C(=O)Nc2ccc(C)c(F)c2)[nH]c(C)c1C(C)=O,-11.5,2.3,11.7*,0.0,-0.6,-8.2
CC(=O)Nc1ccc(Nc2ncnc3nc(-c4ccc(N5CCOCC5)nc4)[nH]c23)cc1,28.4,-0.3,-1.4,-0.1,.,.
CCOc1ccc(-n2nnnc2SCC(=O)N2CCOCC2)cc1,3.4,-13.9,5.3*,-0.1,0.0,5.6
C#CCOc1ccc2c(c1)c(C(=O)OCC)c(C)n2C,9.5,-1.1,1.8,-0.1,.,.
CCS(=O)(=O)N1CCN=C1SCc1ccccc1,4.6,-6.7,5.6*,-0.4,1.2,10.1
CCCOc1ccc2c3c(c(=O)oc2c1)CCC3,-1.0,2.4,7.9*,0.1,-0.1,-4.1
c1ccc(Oc2ccc(Nc3nc(N4CCOCC4)nc4c3ncn4-c3ccsc3)cc2)cc1,-6.3,6.2,0.2,0.0,.,.
O=C(NNC1CC(c2ccccc2)=NN1C(=O)c1ccccc1)c1ccccc1 (configuration not stated),3.1,-2.8,6.5*,-0.1,-0.1,2.9
CNCc1ccc(-c2ccc(Cl)cc2)o1,-8.6,14.1,5.0*,0.0,0.1,-4.2
CCN1CC=C2C(C#N)=C(N)C(C#N)(C#N)C(c3c(OC)ccc4ccccc34)C2C1 (configuration not stated),-7.9,8.6,5.6*,-0.2,-1.1,-12.2
CCN(CC)C(=O)CN(c1ccccc1)S(=O)(=O)c1ccc(C)cc1,-3.3,13.2,6.4*,0.1,1.8,12.0
COC(CN1C(=O)C(=O)/C(=C(/O)c2ccccc2)C1c1cccnc1)OC (configuration not stated),4.4,0.0,5.9*,-0.1,0.8,4.4
SMILES,TEAD-YAP block,MITF inh,GPR151 ag,FBW7 activator,GPR151 conf act,GPR119 counter
Cc1cc(Br)ccc1NC(=O)c1sc2ncnc(N3CCN(c4ccccc4)CC3)c2c1C,-4.2,13.0,0.0,1.6,.,.
CCc1ccc(NC(=O)CC(C)=O)cc1,11.3,2.0,-0.2,0.1,.,.
CC(C)CNC(=O)Cn1nnc2ccccc2c1=O,-8.8,-2.1,7.7*,-0.1,0.3,2.4
Cc1sc(NC(=O)c2ccco2)c(CN2CCN(CCO)CC2)c1C,14.1,0.6,25.1*,-0.2,0.9,1.3
CCOc1cc(/C=N/NC(=O)c2cccnc2)cc(Br)c1O,3.3,4.8,-0.7,0.1,.,.
Cc1cc([N+](=O)[O-])ccc1N1C(=O)c2cccnc2C1=O,8.2,6.9,-0.2,-0.6,.,.
COc1cc(Nc2cc(N3CCN(c4ccccn4)CC3)ncn2)cc(OC)c1OC,-13.4,-9.1,-0.9,0.4,.,.
Cc1nc2ccccn2c1C(=O)N/N=C/c1ccc(Cl)cc1Cl,11.3,-8.5,-0.2,-0.1,.,.
CCOc1cc(/C=C(/C#N)c2nc3ccc(OC)cc3[nH]2)cc([N+](=O)[O-])c1O,-8.2,9.1,-1.8,-0.2,.,.
CS(=O)(=O)Nc1ccc(C(=O)NCCc2ccccc2)cc1,-34.8,8.1,5.7*,-0.1,0.8,5.5
Cc1sc2nc(Cc3ccccc3)n(C3CCN(CC(N)=O)CC3)c(=O)c2c1C,-0.1,4.5,6.1*,0.0,1.3,-8.0
CC(NC(=O)CC1S/C(=N/N=C/c2ccco2)NC1=O)C(=O)O (configuration not stated),2.7,9.6,5.7*,0.0,-0.8,-3.5
O=S(=O)(Nc1ccc(-c2nc3ccccc3[nH]2)cc1)c1ccc(-n2cccn2)cc1,0.8,-20.4,5.8*,0.1,1.3,17.1
Cc1ccc(N2CC(NC(=O)Nc3ncccc3C)CC2=O)cc1 (configuration not stated),2.8,-4.8,5.9*,0.1,0.5,2.2
CCOC(=O)c1[nH]ncc1CN1CCN(Cc2ccc(OC)cc2F)C(CCO)C1 (configuration not stated),2.3,8.0,-2.2,0.3,.,.
Cc1nccn1CCN(C)c1nc2nonc2nc1NCc1ccccc1,2.3,6.7,11.6*,0.0,0.4,2.3
O=C(/C=C\N1CCCCC1)c1ccc(Cl)cc1,-12.5,15.2,6.1*,0.1,-1.8,-25.7
